For assay [1], the target named is Lysosomal acid glucosylceramidase (Homo sapiens) (UniProt P04062). Put plainly: Glucocerebrosidase-p2 (AID 348; in the data active = potency below about 10 µM; note: potency is the fitted concentration of half-maximal effect). The note with it: purified GBA, blue fluorogenic substrate, 40 min. The method in brief: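 Normal human glucocerebrosidase (0.2 nM) with blue fluorogenic substrate (80 uM final) in citrate/phosphate pH 5.9 with 10mM sodium taurocholate, 0.01% tween-20; 40 min RT, NaOH/glycine stop; fluorescence Ex 365/Em 440; AC50 from a titration from 0.6 nM upwards.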

The nature of assay [2]: AP1 Signaling Pathway (AID 357; active = well fitted curve in either direction with a large enough effect, not every such curve was filed as active; note: % is set by controls: 0 for no effect and ±100 for the full control effect). The note with it: ME-180 AP-1-bla reporter, EGF-induced, beta-lactamase ratio, 5 h; at 7.69 µM (top of the series) unless noted. The method in brief: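 First, ME-180 AP-1-bla cells were cultured overnight at 37 °C in low-serum Opti-MEM. Next, titrated compounds with EC50 EGF were incubated 5 hours. Finally, CCF4 was added for 2.5 hours and the 460/530 nm ratio recorded.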

In assay [3] the target is Cytochrome P450 1A2 (Homo sapiens) (UniProt P05177). Put plainly: p450-cyp1a2 (AID 410; calls by dose curve; note: potency is the fitted concentration of half-maximal effect). The method in brief:
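Read-out is luminescence from luciferin produced by CYP1A2 demethylation of Luciferin-ME (100uM, at Km). Detection reagent stopped the 60 min NADPH-dependent reaction; signals were normalized to 57 uM furafylline.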

Assay [4] can be described thus: NFAT Signaling Pathway (AID 444; active = well fitted curve in either direction with a large enough effect, not every such curve was filed as active;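 note: carbachol stimulus at about its EC50 of 1 µM final; % is set by controls: 0 for no effect and ±100 for the full control effect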). The note with it: Jurkat NFAT-bla M1, carbachol, beta-lactamase ratio, 5 h; at 7.69 µM (top of the series) unless noted. A digest of the protocol:
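Jurkat cells with NFAT-driven β-lactamase reporter and co-expressed M1 receptor, stimulated with carbachol (final 1 uM, ~EC50), compound titration, 5 h at 37 °C. CCF4 loaded 1 h at RT; 460/530 nm ratio gave %activity and AC50.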

Assay [5] can be described thus: Stat Signaling Pathway (AID 446; active = well fitted curve in either direction with a large enough effect, not every such curve was filed as active;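 note: ME-180 cervical cancer cells given 40 pM IL-6 alongside compound; SIE-controlled beta-lactamase reporter measured as 460/530 nm FRET emission ratio; % is set by controls: 0 for no effect and ±100 for the full control effect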). The note with it: ME-180 (cervical carcinoma) SIE beta-lactamase reporter, IL-6 stimulated, 5 h; at 7.69 µM (top of the series) unless noted. The method in brief:
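Normalization used AC90 stimulation (300 pM IL-6) and AC90 inhibition (125 nM pan-JAK inhibitor at 40 pM IL-6). The underlying signal is SIE-driven beta-lactamase in ME-180 cells after 5 h IL-6 exposure with compound.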

For assay [6], the target named is Glucocorticoid receptor (Homo sapiens) (UniProt P04150). Put plainly: GR-GFP Redistribution (AID 450;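 active = compounds whose dose series gives a full or clear partial fitted curve of increased nuclear translocation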; note: potency is the fitted concentration of half-maximal effect). The note with it: U2OS GR-GFP nuclear translocation, laser cytometry, 2 h.
Chain of Glucocorticoid receptor (Homo sapiens) (P04150 whole entry, looked up, the tested form may be a part): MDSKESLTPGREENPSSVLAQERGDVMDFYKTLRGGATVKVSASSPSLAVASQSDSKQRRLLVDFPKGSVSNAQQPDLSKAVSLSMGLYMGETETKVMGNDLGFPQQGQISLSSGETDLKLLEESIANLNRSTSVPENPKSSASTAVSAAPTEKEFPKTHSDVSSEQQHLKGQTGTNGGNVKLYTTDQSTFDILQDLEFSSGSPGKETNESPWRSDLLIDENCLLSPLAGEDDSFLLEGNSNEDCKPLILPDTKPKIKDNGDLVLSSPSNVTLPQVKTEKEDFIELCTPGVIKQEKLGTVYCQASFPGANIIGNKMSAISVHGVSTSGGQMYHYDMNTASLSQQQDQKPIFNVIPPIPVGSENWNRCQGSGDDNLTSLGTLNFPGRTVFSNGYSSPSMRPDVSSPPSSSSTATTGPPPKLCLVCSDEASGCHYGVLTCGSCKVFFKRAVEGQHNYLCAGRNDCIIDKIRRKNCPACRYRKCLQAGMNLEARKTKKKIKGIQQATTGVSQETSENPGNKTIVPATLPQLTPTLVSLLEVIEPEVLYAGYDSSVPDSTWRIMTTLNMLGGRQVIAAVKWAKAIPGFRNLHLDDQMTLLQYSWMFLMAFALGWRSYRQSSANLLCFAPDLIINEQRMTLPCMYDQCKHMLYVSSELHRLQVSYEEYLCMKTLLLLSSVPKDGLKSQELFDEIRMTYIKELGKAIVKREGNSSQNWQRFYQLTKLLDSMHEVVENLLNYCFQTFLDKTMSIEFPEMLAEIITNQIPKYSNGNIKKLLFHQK
Assay [7] has the same target. As to the kind of experiment: GR-EFC Redistribution (AID 451; calls by dose curve; note: potency is the fitted concentration of half-maximal effect). The note with it: CHO-K1 GR-EFC translocation, beta-gal luminescence, 2 h. The method in brief: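 CHO-K1 cells expressing nuclear EA and GR-ED fragments of b-gal; compounds titrated up to 46 uM final, 2 h at 37 C. GR nuclear translocation read as complemented b-gal luminescence after 1 h RT detection.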

In assay [8] the target is Mitogen-activated protein kinase 10 (Mus musculus) (UniProt Q61831). Put plainly: JNK3 AlphaScreen Assay (AID 530; active = well fitted curve in either direction with a large enough effect, not every such curve was filed as active;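 note: kinase came from lysate of stimulated human HepG2 cells; signal reports phosphorylation of biotinylated GST-cJun 1-79 at Ser73 with 10 µM ATP; % is set by controls: 0 for no effect and ±100 for the full control effect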). The method in brief:
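HepG2 lysate (IL-1b/TNFa pre-activated) + biotin-GST-cJun 1-79 + anti-pSer73 cJun; cpd titration, 15 min RT; ATP 10 uM start; Tris pH 7.6, MgCl2, DTT, vanadate; beads in EDTA buffer; AlphaScreen.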
On the technique in general: Alpha assays give light when donor and acceptor beads are brought close together.

The target of assay [9] is Cytochrome P450 3A4 (Homo sapiens) (UniProt P08684). Put plainly: qHTS Assay for Inhibitors and Substrates of Cytochrome P450 3A4 (AID 884). Note: potency is the fitted concentration of half-maximal effect; nearly all actives have a fitted effect of over 50% in size. A digest of the protocol:
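Luminescent readout of luciferin produced by CYP3A4 (20 nM) dealkylation of Luciferin-PPXE, 25 uM (its KM). NADPH-driven reaction ran 60 min at RT after 10 min compound preincubation; data scaled to 57 uM ketoconazole as 100% inhibition.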

Assay [10] shares this target. Put plainly: qHTS Assay for Activators of Cytochrome P450 3A4 (AID 885). Note: nearly all actives have a fitted effect of over 65% in size. A digest of the protocol: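 Human CYP3A4 dealkylates Luciferin-PPXE to luciferin, which luciferase detection converts to light. Substrate was at its KM (25uM), buffer 200mM KPO4, reaction 60 min at RT.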
On the technique in general: qHTS replaces the single test concentration by a dilution series.

Assay [11] deals with Cytochrome P450 2C19 (Homo sapiens) (UniProt P33261). Put plainly: qHTS Assay for Inhibitors and Substrates of Cytochrome P450 2C19 (AID 899). Note: potency is the fitted concentration of half-maximal effect; nearly all actives have a fitted effect of over 60% in size. The method in brief: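 Luminescent read-out of luciferin formed from Luciferin-H EGE (10uM, equal to KM). Enzyme 5nM in 50mM KPO4; compound added, 10 min at 37C, then NADPH regenerating system for 60 min at 37C. Full inhibition defined by 57uM ketoconazole.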
Chain of Cytochrome P450 2C19 (Homo sapiens) (P33261 whole entry, looked up): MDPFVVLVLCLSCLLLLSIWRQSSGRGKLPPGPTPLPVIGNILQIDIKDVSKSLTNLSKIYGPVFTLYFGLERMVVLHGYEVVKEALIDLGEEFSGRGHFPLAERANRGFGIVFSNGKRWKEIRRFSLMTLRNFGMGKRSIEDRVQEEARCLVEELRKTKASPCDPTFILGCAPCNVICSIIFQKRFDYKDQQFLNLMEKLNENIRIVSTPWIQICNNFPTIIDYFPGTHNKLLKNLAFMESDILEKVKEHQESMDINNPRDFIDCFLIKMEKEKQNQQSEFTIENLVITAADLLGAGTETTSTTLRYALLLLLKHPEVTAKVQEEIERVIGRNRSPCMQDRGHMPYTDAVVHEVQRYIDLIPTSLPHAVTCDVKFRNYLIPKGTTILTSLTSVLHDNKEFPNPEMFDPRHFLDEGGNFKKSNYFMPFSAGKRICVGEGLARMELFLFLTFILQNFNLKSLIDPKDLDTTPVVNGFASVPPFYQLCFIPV

Assay [12] can be described thus: qHTS Assay for Lipid Storage Modulators (AID 1519; calls by dose curve). The note with it: Drosophila S3 cells, BODIPY lipid droplet/cell ratio, laser cytometry, cells loaded with oleic acid; for activity change, negative = inhibition: at 57.5 µM (top of the series). The method in brief:
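Cells seeded at 5,000 per well were treated with compounds over a concentration series and loaded with oleic acid (400 uM, as added). Lipid droplet fluorescence (488 nm excitation, 500-530 nm channel) was read by laser-scanning cytometry and normalized to 20 uM Triacsin C.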

Assay [13] deals with Dual specificity protein kinase CLK4 (Homo sapiens) (UniProt Q9HAZ1). As to the kind of experiment: qHTS Assay for Inhibitors of CDC-like Kinase 4 (Kinase-Glo Assay) (AID 1770). Note: potency is the fitted concentration of half-maximal effect; nearly all actives have a fitted effect of over 65% in size. A digest of the protocol: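 Inhibition was judged from remaining ATP, measured by Ultra-Glo luciferase bioluminescence after Clk4 (25 nM) had acted on RS peptide at 1 uM ATP for 4.5 hours, room temperature.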
Chain of Dual specificity protein kinase CLK4 (Homo sapiens) (Q9HAZ1 whole entry, looked up): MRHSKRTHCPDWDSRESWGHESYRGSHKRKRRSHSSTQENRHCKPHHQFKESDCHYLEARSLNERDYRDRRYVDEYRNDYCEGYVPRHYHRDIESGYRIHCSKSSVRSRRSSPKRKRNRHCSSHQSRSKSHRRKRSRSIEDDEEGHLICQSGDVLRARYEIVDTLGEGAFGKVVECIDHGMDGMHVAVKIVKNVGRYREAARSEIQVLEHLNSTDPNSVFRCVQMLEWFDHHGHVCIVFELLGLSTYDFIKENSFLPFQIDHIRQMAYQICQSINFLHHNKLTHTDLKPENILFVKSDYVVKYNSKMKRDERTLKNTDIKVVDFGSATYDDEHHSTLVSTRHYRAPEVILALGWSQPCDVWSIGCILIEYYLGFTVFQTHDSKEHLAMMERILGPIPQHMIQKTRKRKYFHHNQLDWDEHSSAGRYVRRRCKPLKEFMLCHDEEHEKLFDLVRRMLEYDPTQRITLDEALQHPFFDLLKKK

Assay [14] has the same target. As to the kind of experiment: qHTS Assay for Inhibitors of CDC-like Kinase 4 (ADP-Glo Assay) (AID 1771). Note: potency is the fitted concentration of half-maximal effect; nearly all actives have a fitted effect of over 70% in size. A digest of the protocol: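 In this ADP-Glo format, 1 uM ATP and 100 uM RS peptide served as substrates for 25 nM Clk4 in Mg2+/EGTA/DTT/Triton buffer; reactions ran 1 hr at room temperature before luminescent ADP quantification.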
The target of assay [15] is Ubiquitin carboxyl-terminal hydrolase 1 (Homo sapiens) (UniProt O94782). Put plainly: Inhibitors of USP1/UAF1: Pilot qHTS (AID 504865).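 Note: rhodamine fluorescence freed from ubiquitin-rhodamine substrate followed over time; top concentration of the series differs between compounds; % is set by controls: 0 for no effect and ±100 for the full control effect; nearly all actives have a fitted effect of over 35% in size.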 A digest of the protocol: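 Kinetic fluorescence assay: 1nM USP1/UAF1, 15 min compound preincubation, then 150nM Ub-Rho; 480/540 nm.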
Assay [16] deals with Rap guanine nucleotide exchange factor 3 (Homo sapiens) (UniProt O95398). As to the kind of experiment: Confirmatory qHTS for antagonist of cAMP-regulated guanine nucleotide exchange factor 3 (EPAC1) (AID 1645880).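 Note: plate controls were DMSO only for no effect and full effect of the ATA control for full effect; nearly all actives have a fitted effect of over 55% in size.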 A digest of the protocol:
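Released BODIPY-GDP fluoresces less than Rap1-bound BODIPY-GDP; the signal is followed at 480/540 nm at 5-min intervals over 30 min, after 5 min at room temperature. Reactions contain 100 nM EPAC1, 250 nM RAP1B-BODIPY-GDP and 50 uM GDP; results are normalized to ATA and DMSO.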

The target is the same in assay [17]. Put plainly: Confirmatory qHTS for agonist of cAMP-regulated guanine nucleotide exchange factor 3 (EPAC1) (AID 1645881).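 Note: EPAC1 catalysed release of BODIPY-GDP from Rap1B seen as fluorescence loss; 100% = effect of cAMP agonist control; nearly all actives have a fitted effect of over 75% in size.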
The target in assay [18] is Rap guanine nucleotide exchange factor 4 (Homo sapiens) (UniProt Q8WZA2). Put plainly: Confirmatory qHTS for agonist of cAMP-regulated guanine nucleotide exchange factor 4 (EPAC2) (AID 1645884).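 Note: nucleotide exchange releases bodipy-GDP from Rap1 and this lowers its fluorescence; % is set by controls: 0 for no effect and ±100 for the full control effect; nearly all actives have a fitted effect of over 65% in size.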
Chain of Rap guanine nucleotide exchange factor 4 (Homo sapiens) (Q8WZA2 whole entry, looked up): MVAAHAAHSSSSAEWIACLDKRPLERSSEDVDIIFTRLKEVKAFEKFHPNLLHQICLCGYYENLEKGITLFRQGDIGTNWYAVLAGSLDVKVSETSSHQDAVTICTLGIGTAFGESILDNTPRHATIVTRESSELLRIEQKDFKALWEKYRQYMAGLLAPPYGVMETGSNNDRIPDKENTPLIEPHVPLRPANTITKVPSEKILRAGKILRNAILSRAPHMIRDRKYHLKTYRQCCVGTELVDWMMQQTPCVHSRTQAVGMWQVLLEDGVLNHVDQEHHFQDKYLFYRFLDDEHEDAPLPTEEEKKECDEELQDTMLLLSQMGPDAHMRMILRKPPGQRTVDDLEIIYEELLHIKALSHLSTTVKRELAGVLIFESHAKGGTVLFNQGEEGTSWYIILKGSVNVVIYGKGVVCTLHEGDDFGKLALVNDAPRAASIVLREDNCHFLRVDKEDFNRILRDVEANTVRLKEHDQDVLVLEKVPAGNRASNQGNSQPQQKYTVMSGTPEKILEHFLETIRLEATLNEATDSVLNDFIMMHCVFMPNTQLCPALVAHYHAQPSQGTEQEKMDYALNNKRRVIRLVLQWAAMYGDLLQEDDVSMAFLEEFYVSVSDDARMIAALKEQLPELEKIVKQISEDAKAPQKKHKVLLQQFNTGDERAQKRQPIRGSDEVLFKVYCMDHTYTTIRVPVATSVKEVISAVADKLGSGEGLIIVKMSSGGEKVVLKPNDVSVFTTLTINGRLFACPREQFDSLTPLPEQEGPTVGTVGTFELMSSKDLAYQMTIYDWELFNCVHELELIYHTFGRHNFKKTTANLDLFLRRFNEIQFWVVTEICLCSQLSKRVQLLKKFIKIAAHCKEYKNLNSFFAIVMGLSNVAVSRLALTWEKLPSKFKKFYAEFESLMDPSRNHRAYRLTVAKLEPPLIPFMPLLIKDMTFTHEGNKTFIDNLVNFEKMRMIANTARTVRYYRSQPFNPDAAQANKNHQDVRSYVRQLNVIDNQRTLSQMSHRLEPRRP
Assay [19] shares this target. Put plainly: Confirmatory qHTS for antagonist of cAMP-regulated guanine nucleotide exchange factor 4 (EPAC2) (AID 1645885). Note: % is set by controls: 0 for no effect and ±100 for the full control effect; nearly all actives have a fitted effect of over 25% in size.
[20] abbreviates: measured here: cell count channel max response.
The mark [21] stands for this setting: measured here: lipid channel max response.

Results filed as inconclusive are left out. The source made the active and inactive calls. Unless noted, calls come from the whole dose curve; as a rule, active = well fitted curve in the direction sought with a large enough effect; inconclusive = small, poorly fitted or top-dose-only effect, or another doubt; inactive = no such curve, though single readings can be large; an effect the other way counts as inactive or inconclusive. Some results are limits rather than exact numbers.

Chain of Rap guanine nucleotide exchange factor 3 (Homo sapiens) (O95398 whole entry, looked up): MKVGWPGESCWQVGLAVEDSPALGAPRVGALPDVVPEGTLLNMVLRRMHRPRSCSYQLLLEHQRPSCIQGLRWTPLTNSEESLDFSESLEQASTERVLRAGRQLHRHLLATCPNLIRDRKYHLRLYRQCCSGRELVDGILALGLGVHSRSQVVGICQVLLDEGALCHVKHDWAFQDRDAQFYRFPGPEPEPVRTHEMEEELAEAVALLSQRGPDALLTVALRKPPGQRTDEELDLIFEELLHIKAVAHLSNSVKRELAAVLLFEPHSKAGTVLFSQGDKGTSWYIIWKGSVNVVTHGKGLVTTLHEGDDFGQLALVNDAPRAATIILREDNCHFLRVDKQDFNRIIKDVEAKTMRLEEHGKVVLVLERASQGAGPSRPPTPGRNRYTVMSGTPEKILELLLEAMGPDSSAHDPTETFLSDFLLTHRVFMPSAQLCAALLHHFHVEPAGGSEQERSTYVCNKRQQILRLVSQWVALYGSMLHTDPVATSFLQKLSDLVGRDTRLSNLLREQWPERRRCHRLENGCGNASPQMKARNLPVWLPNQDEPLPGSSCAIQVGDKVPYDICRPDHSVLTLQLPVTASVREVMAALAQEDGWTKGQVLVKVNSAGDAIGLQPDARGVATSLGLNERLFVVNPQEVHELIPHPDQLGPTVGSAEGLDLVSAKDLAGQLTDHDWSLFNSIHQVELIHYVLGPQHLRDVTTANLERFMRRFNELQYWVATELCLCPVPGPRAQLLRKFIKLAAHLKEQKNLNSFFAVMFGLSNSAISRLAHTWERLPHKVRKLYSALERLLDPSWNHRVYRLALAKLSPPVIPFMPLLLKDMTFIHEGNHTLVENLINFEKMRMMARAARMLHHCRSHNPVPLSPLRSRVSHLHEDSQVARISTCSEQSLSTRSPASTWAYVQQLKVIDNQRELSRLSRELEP
Chain of Cytochrome P450 3A4 (Homo sapiens) (P08684 whole entry, looked up): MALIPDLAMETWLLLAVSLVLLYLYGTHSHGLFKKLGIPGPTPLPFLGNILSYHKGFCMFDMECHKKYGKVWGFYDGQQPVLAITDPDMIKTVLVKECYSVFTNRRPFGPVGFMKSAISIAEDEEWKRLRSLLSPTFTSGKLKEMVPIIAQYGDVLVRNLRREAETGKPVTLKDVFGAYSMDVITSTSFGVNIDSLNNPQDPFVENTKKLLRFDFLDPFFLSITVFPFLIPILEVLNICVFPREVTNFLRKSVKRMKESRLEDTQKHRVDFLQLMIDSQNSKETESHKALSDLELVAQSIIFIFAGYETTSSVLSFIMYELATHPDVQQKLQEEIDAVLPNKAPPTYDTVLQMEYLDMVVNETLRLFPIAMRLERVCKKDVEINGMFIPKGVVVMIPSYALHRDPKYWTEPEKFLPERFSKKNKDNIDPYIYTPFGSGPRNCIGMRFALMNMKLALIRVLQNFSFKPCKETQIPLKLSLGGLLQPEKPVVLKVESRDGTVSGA
Chain of Cytochrome P450 1A2 (Homo sapiens) (P05177 whole entry, looked up): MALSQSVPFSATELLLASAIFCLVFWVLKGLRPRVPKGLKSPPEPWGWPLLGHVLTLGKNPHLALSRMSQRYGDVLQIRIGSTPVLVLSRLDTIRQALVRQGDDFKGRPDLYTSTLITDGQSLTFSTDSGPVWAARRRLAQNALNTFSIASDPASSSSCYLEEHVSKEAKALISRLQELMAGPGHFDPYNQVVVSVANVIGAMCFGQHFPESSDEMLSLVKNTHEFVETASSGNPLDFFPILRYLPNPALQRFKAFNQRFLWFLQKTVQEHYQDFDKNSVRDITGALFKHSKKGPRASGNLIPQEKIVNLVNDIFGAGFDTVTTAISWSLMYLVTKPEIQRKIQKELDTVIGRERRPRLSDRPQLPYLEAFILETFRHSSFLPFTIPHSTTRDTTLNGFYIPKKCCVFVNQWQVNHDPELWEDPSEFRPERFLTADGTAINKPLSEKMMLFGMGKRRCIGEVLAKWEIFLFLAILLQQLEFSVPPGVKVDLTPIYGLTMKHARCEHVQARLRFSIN

On to `COc1ccccc1CNc1ncnc2ccc(-c3ccccc3C#N)cc12`, for which the Potency is > 11.4 µM (inactive) in assay [1]; 1.26 µM (active) in [3]; > 46 µM (inactive) in [6]; > 46 µM (inactive) in assay [7]; 3.98 µM (active) in assay [9]; 7.94 µM (active) in assay [11]. Further, the values for the Potency in assay [13] and in assay [14] were 6.31 µM (active) and 7.94 µM (active), respectively. The results for the activity change, negative = inhibition in assay [2], in [4] and in assay [12] were -13.9% (inactive), 1.75% (inactive) and -1.18% (inactive), respectively. In addition, in [5], the activity, negative = inhibition is -23% (inactive). Moreover, the Potency result in [8], in [10], in [15], in assay [16], in assay [17] and in assay [18] was “inactive” each time. Besides, the Potency entry in assay [19] was “inactive”. In addition, the figures for the max response in [12] (setting [20]) and in [12] (setting [21]) were 16.4% and 14.7%, respectively.

Regarding `CC(=O)NC(C(=O)O)C(C)(C)SN=O` (centres undefined), in assay [12], the activity change, negative = inhibition was 0.182% (inactive). Also, the values for the max response in assay [12] (setting [20]) and in [12] (setting [21]) were 6.33% and 9%, respectively.

The values are drawn from PubChem BioAssay (NCATS).
